In the library only some 7.9% were active in any assay of this set; here they are far more common.
Cav3 T inh – inhibitors of human Cav3.2 T-type calcium channel; Cav3.2-expressing cells, Fluo-4 calcium fluorescence FDSS; hits give low values; B-score at 10 µM; AID 449739; actives 4% (n = 100,000); O95180;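 active = single-dose well whose peak fluorescence ratio is a statistical outlier from its plate by either plate-standardised score or position-corrected B-score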
Her2 expr inh – lowers expression of human Her2 kinase; P04626; SKBR-3 HER2 protein level, AlphaScreen, 18-24 h; hits give low values; HER2 level % of control, % at 10 µM; actives 0.69% (n = 65,000);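 active = HER2 level under 5% of the carrier-only control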;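 also: 100% = DMSO carrier and 0% = 500 nM PU-H71 HSP90 inhibitor; lower value means stronger loss of Her2 protein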
PLAP activator – human PLAP activation; P05187; purified PLAP enzyme, luminescent substrate read-out; hits give high values; activation fold at 20 µM; actives 1.2% (n = 96,000); in the data active = activation fold above about 2
M1 ag – agonists of M1 muscarinic receptor | CHO-M1 cells, Fluo-4 calcium fluorescence, agonist mode; hits give high values | B-score at 10 µM | actives 3% (n = 64,000);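 active = fluorescence rise, raw or as B-score row- and column-corrected plate score, outside the 99.7% band of its plate's samples, either direction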
M1 antag – blocks the rat M1 muscarinic receptor response to acetylcholine; B-score at 10 µM; actives 3.4% (n = 64,000); CHO-M1 cells, Fluo-4 calcium, ACh EC80 antagonist mode; hits give low values; P08482;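 active = calcium fluorescence response, raw or row-and-column corrected B-score, differing from the plate sample mean either way at a set confidence level, mostly lower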
Target sequence (P08482 whole entry, looked up): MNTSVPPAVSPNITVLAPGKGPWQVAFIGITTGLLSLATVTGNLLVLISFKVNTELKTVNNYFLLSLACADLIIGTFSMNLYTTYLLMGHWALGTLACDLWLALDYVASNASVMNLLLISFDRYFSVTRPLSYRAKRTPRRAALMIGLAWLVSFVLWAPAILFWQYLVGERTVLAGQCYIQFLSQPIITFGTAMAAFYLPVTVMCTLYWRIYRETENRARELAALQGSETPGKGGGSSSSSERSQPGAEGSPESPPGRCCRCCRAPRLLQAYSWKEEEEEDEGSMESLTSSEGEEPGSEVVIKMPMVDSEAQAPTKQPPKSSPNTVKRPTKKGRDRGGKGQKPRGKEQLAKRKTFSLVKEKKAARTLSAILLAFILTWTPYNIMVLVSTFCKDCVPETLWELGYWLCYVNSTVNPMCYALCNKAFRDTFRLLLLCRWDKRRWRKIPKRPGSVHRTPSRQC
* = called active by the depositor.

CC(C)(C)C(=O)Nc1nc(=S)ss1 was read as Cav3 T inh -5* and PLAP activator 1.3.
`CC1CCCC(C)N1C(=O)c1cccc2c1-c1ccccc1/C2=N/O` (stereo not given) gave Cav3 T inh -6.4*.
O=C(Nc1ccccc1)N(Cc1ccccc1)CC(O)C(F)(F)F (stereo not given) was read as Cav3 T inh 0.28 and PLAP activator 0.9.
CC[C@H](C)/C=C(C)/C=C/C1=CC2=CC(=O)[C@]3(C)OC(=O)[C@@H](C(C)=O)[C@@H]3C2=CO1 was read as Cav3 T inh -4*.
For COC(=O)c1c(C(=O)OC)c2ccncn2c1Cl the results were Cav3 T inh -0.54, Her2 expr inh 111, PLAP activator 2.4*, M1 ag 1.8 and M1 antag 0.43.
Screening Cc1cc2cc(CN(Cc3ccco3)C(=O)C3CCCCC3)c(=O)[nH]c2cc1C returned Cav3 T inh -9.3*, Her2 expr inh 73, PLAP activator 0.9, M1 ag 0.13 and M1 antag -0.71.
CC(C)CCNC(=O)c1c(CSc2ccc(Cl)cc2)noc1C(=O)NCc1ccccc1 was read as Cav3 T inh 0.034.
O=C(Oc1ccc(-c2nnco2)cc1)N1CCCCC1 was read as Cav3 T inh 1.8, Her2 expr inh 105, PLAP activator 1, M1 ag -0.036 and M1 antag 0.34.
For Cn1c(=O)c2c(nc(SCCN3CCOCC3)n2Cc2ccc(F)cc2)n(C)c1=O the results were Cav3 T inh -0.016, Her2 expr inh 68, PLAP activator 1.7, M1 ag 0.34 and M1 antag 0.81.
Screening COc1ccc(OC)c(-n2c(-c3cc(-c4ccc(F)cc4)n[nH]3)n[nH]c2=S)c1 returned Cav3 T inh 0.57 and PLAP activator 2*.
`Cc1ccc(-n2c(-c3cc(C)n(C)n3)n[nH]c2=S)cc1` gave Cav3 T inh -0.3 and PLAP activator 0.9.
COC(=O)CCCCCN1C(=O)NC(C2CC2)C(C(=O)OCc2ccccc2)=C1C (stereo not given) was read as Cav3 T inh -0.97.
`Nc1nc(CN2CCN(Cc3ccccc3)CC2)nc(Nc2ccc3c(c2)OCCO3)n1` gave Cav3 T inh -0.2, Her2 expr inh 102 and PLAP activator 1.6.
Screening COc1ccccc1NC(=O)Cn1nnc(-c2ccccc2NC(=O)c2cc3ccccc3oc2=O)n1 returned Cav3 T inh 0.29 and PLAP activator 1.1.
Screening COc1ccc(C2=NOC(C)(c3nnc(Cc4ccccc4)o3)C2)cc1 (stereo not given) returned Cav3 T inh 0.26.
Screening COc1ccc(C2/C(=C(/O)c3ccc(F)cc3)C(=O)C(=O)N2CCCN(C)C)cc1 (stereo not given) returned Her2 expr inh 197.
Screening O=C(OCCN(C1=NS(=O)(=O)c2ccccc21)c1ccccc1Cl)c1ccc(Cl)cc1 returned Cav3 T inh -3.2 and PLAP activator 1.1.
For COc1cc(-c2nnc(SCC(=O)/C(C#N)=C(\C)N)o2)cc(OC)c1OC the results were Cav3 T inh 0.23 and PLAP activator 1.1.
CCOCCCn1c(=S)[nH]c2cc3c(cc2c1=O)OCO3 was read as Her2 expr inh 101, PLAP activator 1.2, M1 ag 0.33 and M1 antag -0.7.
Screening COc1ccc(/C=C/C(=O)NC(=S)NNC(=O)Cc2cccs2)cc1 returned PLAP activator 1.1.
For CN(C)CCCNS(=O)(=O)c1cc(Cl)ccc1Cl the results were Cav3 T inh 0.97, Her2 expr inh 112, PLAP activator 1.4, M1 ag 0.0081 and M1 antag 0.52.
Cc1ccc(C)c(NC(=O)C2C(c3ccccc3)C2(Cl)Cl)c1 (stereo not given) was read as Cav3 T inh -4.6* and PLAP activator 0.9.
Screening COc1cccc2c1OC[C@@H](CO)[C@H]2N(C)C(=O)Nc1ccc(Cl)cc1Cl returned PLAP activator 1.2.
Screening Cc1ccc(C)n1-n1c(C)nc2scc(-c3cccs3)c2c1=O returned Cav3 T inh -3.9*, Her2 expr inh 82, PLAP activator 1.2, M1 ag -0.075 and M1 antag -0.72.
Cc1ccc(N(C(=O)CNC(=O)c2ccco2)C(C(=O)NCC2CCCO2)c2ccccc2)cc1 (stereo not given) was read as Cav3 T inh 0.2, Her2 expr inh 106, PLAP activator 1.6, M1 ag -0.081 and M1 antag 1.2.
Screening O=S(=O)(Nc1nc2ccccc2nc1NCc1ccco1)c1ccc(Cl)cc1 returned Cav3 T inh -4.8*, Her2 expr inh 116, PLAP activator 1.1, M1 ag -0.37 and M1 antag -0.97.
For Cc1ccc(Cn2cc(SCC(=O)Nc3nccs3)c3ccccc32)cc1 the results were Cav3 T inh -6* and PLAP activator 0.9.
Screening Cc1ccc(C(C)C)c(OCC(=O)c2c(O)c3ccccc3oc2=O)c1 returned Cav3 T inh -7.6*.
O=C(COc1cccc2ccccc12)NNC(=O)[C@@H]1CCCC[C@@H]1C(=O)O was read as Cav3 T inh 0.072 and PLAP activator 2*.
Screening CCOc1ccccc1N1CCN(C(=O)Nc2ccc(Cl)c(Cl)c2)CC1 returned PLAP activator 1.5.
Screening Cc1ccc(C(=O)NCCCN2CCOCC2)cc1N1CCCC1=O returned Cav3 T inh 0.51, Her2 expr inh 75, PLAP activator 1.2, M1 ag -0.024 and M1 antag -0.0062.
`COc1cccc(C(=O)Nc2ccc(Cl)c(C(F)(F)F)c2)c1` gave Cav3 T inh -5.1* and PLAP activator 0.6.
`CCn1c(SCC(=O)Nc2ccc(C)cc2)nnc1-c1ccc(O)cc1` gave Cav3 T inh -0.23.
For CCOC(=O)c1cc2c(C)n(-c3ccc(C)cc3)c(C)c2ccc1=O the results were Cav3 T inh -7.4* and PLAP activator 1.
COc1cc(OC)cc(-c2cc3nc(C)cc(N4CCN(C(=O)c5ccco5)CC4)n3n2)c1 was read as PLAP activator 1.
For CCN(CC)c1ccc2cc(S(=O)(=O)c3ccc(Cl)cc3)c(=O)oc2c1 the results were Cav3 T inh -4.1*.
CCn1c(=O)c2cc(C(=O)N3CCN(C(=O)c4ccco4)CC3)sc2c2ccccc21 was read as Cav3 T inh 0.38, Her2 expr inh 68, M1 ag 5.2* and M1 antag -1.4.
For Cc1ccc2nc(SCC(=O)Nc3ccc4c(c3)OCCO4)[nH]c2c1 the results were Cav3 T inh -1.5 and PLAP activator 1.8.

Assay outcomes deposited in PubChem BioAssay by several laboratories.
